Laboratory results: the supplement of paper PMC4466140

These binders were tested against AgAbp1 (assay: SPOT peptide array binding signal intensity (averaged, normalized) (arbitrary units (background-subtracted, floor 0; scale differs between SH3 domains)); higher = stronger binding of the SH3 domain to the peptide).
Procedure, shortened: (§1)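 Binding signal is given in arbitrary units that differ between domains and is the normalized, background-subtracted spot intensity averaged across replicates. Each GST-SH3 fusion from one of four yeast species was made in E. coli BL21(DE3), purified on glutathione Sepharose and incubated at 10 μg/ml overnight at 4°C on cellulose-bound synthetic 15-mer peptides in which cysteines were replaced by serines. Detection used anti-GST antibody, an HRP anti-mouse secondary and luminol, followed by imaging and Genespotter quantification.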

Binder	SPOT peptide array binding signal intensity
SPLGAPPPPPHKDHL	≤ 0

Each binder was assayed against AgBbc1 in the same assay as above.
Procedure, shortened: as §1

Binder	SPOT peptide array binding signal intensity
SPLGAPPPPPHKDHL	≤ 0

The binders below were run against AgBem1-D1 in the same assay as above.
Procedure, shortened: as §1

Binder	SPOT peptide array binding signal intensity
SPLGAPPPPPHKDHL	≤ 0

What follows are binders tested against AgBzz1-D1 in the same assay as above.
Procedure, shortened: as §1

Binder	SPOT peptide array binding signal intensity
SPLGAPPPPPHKDHL	≤ 0

Each binder was assayed against AgBzz1-D2 in the same assay as above.
Procedure, shortened: as §1

Binder	SPOT peptide array binding signal intensity
SPLGAPPPPPHKDHL	3

The binders below were run against AgCyk3 in the same assay as above.
Procedure, shortened: as §1

Binder	SPOT peptide array binding signal intensity
SPLGAPPPPPHKDHL	1

The binders below were run against AgFus1 in the same assay as above.
Procedure, shortened: as §1

Binder	SPOT peptide array binding signal intensity
SPLGAPPPPPHKDHL	≤ 0

These binders were tested against AgHof1 in the same assay as above.
Procedure, shortened: as §1

Binder	SPOT peptide array binding signal intensity
SPLGAPPPPPHKDHL	≤ 0

What follows are binders tested against AgHse1 in the same assay as above.
Procedure, shortened: as §1

Binder	SPOT peptide array binding signal intensity
SPLGAPPPPPHKDHL	≤ 0

What follows are binders tested against AgLsb1 in the same assay as above.
Procedure, shortened: as §1

Binder	SPOT peptide array binding signal intensity
SPLGAPPPPPHKDHL	≤ 0

Each binder was assayed against AgLsb4 in the same assay as above.
Procedure, shortened: as §1

Binder	SPOT peptide array binding signal intensity
SPLGAPPPPPHKDHL	≤ 0

Each binder was assayed against AgMyo5 in the same assay as above.
Procedure, shortened: as §1

Binder	SPOT peptide array binding signal intensity
SPLGAPPPPPHKDHL	546

What follows are binders tested against AgNbp2 in the same assay as above.
Procedure, shortened: as §1

Binder	SPOT peptide array binding signal intensity
SPLGAPPPPPHKDHL	≤ 0

These binders were tested against AgRvs167 in the same assay as above.
Procedure, shortened: as §1

Binder	SPOT peptide array binding signal intensity
SPLGAPPPPPHKDHL	2.83

Each binder was assayed against AgSho1 in the same assay as above.
Procedure, shortened: as §1

Binder	SPOT peptide array binding signal intensity
SPLGAPPPPPHKDHL	≤ 0

Each binder was assayed against AgSla1-D1-D2 in the same assay as above.
Procedure, shortened: as §1

Binder	SPOT peptide array binding signal intensity
SPLGAPPPPPHKDHL	6

These binders were tested against AgSla1-D3 in the same assay as above.
Procedure, shortened: as §1

Binder	SPOT peptide array binding signal intensity
SPLGAPPPPPHKDHL	≤ 0

These binders were tested against CaAbp1-D1 in the same assay as above.
Procedure, shortened: as §1

Binder	SPOT peptide array binding signal intensity
SPLGAPPPPPHKDHL	≤ 0

Each binder was assayed against CaAbp1-D2 in the same assay as above.
Procedure, shortened: as §1

Binder	SPOT peptide array binding signal intensity
SPLGAPPPPPHKDHL	≤ 0

These binders were tested against CaBbc1 in the same assay as above.
Procedure, shortened: as §1

Binder	SPOT peptide array binding signal intensity
SPLGAPPPPPHKDHL	≤ 0

These binders were tested against CaBem1-D1 in the same assay as above.
Procedure, shortened: as §1

Binder	SPOT peptide array binding signal intensity
SPLGAPPPPPHKDHL	≤ 0

These binders were tested against CaBzz1-D1 in the same assay as above.
Procedure, shortened: as §1

Binder	SPOT peptide array binding signal intensity
SPLGAPPPPPHKDHL	8.5

What follows are binders tested against CaBzz1-D2 in the same assay as above.
Procedure, shortened: as §1

Binder	SPOT peptide array binding signal intensity
SPLGAPPPPPHKDHL	≤ 0

These binders were tested against CaCyk3 in the same assay as above.
Procedure, shortened: as §1

Binder	SPOT peptide array binding signal intensity
SPLGAPPPPPHKDHL	≤ 0

These binders were tested against CaFus1 in the same assay as above.
Procedure, shortened: as §1

Binder	SPOT peptide array binding signal intensity
SPLGAPPPPPHKDHL	≤ 0

These binders were tested against CaHof1 in the same assay as above.
Procedure, shortened: as §1

Binder	SPOT peptide array binding signal intensity
SPLGAPPPPPHKDHL	≤ 0

These binders were tested against CaHse1 in the same assay as above.
Procedure, shortened: as §1

Binder	SPOT peptide array binding signal intensity
SPLGAPPPPPHKDHL	1

The binders below were run against CaLsb1 in the same assay as above.
Procedure, shortened: as §1

Binder	SPOT peptide array binding signal intensity
SPLGAPPPPPHKDHL	≤ 0

Each binder was assayed against CaLsb4 in the same assay as above.
Procedure, shortened: as §1

Binder	SPOT peptide array binding signal intensity
SPLGAPPPPPHKDHL	≤ 0

These binders were tested against CaMyo5 in the same assay as above.
Procedure, shortened: as §1

Binder	SPOT peptide array binding signal intensity
SPLGAPPPPPHKDHL	13.5

The binders below were run against CaNbp2 in the same assay as above.
Procedure, shortened: as §1

Binder	SPOT peptide array binding signal intensity
SPLGAPPPPPHKDHL	≤ 0

What follows are binders tested against CaRvs167 in the same assay as above.
Procedure, shortened: as §1

Binder	SPOT peptide array binding signal intensity
SPLGAPPPPPHKDHL	3

Each binder was assayed against CaRvs167-3 in the same assay as above.
Procedure, shortened: as §1

Binder	SPOT peptide array binding signal intensity
SPLGAPPPPPHKDHL	≤ 0

The binders below were run against CaSho1 in the same assay as above.
Procedure, shortened: as §1

Binder	SPOT peptide array binding signal intensity
SPLGAPPPPPHKDHL	≤ 0

Each binder was assayed against CaSla1-D1-D2 in the same assay as above.
Procedure, shortened: as §1

Binder	SPOT peptide array binding signal intensity
SPLGAPPPPPHKDHL	≤ 0

These binders were tested against CaSla1-D3 in the same assay as above.
Procedure, shortened: as §1

Binder	SPOT peptide array binding signal intensity
SPLGAPPPPPHKDHL	≤ 0

The binders below were run against ScAbp1 in the same assay as above.
Procedure, shortened: as §1

Binder	SPOT peptide array binding signal intensity
SPLGAPPPPPHKDHL	≤ 0

What follows are binders tested against ScBbc1 in the same assay as above.
Procedure, shortened: as §1

Binder	SPOT peptide array binding signal intensity
SPLGAPPPPPHKDHL	≤ 0

The binders below were run against ScBem1-D1 in the same assay as above.
Procedure, shortened: as §1

Binder	SPOT peptide array binding signal intensity
SPLGAPPPPPHKDHL	≤ 0

What follows are binders tested against ScBzz1-D1 in the same assay as above.
Procedure, shortened: as §1

Binder	SPOT peptide array binding signal intensity
SPLGAPPPPPHKDHL	11

The binders below were run against ScBzz1-D2 in the same assay as above.
Procedure, shortened: as §1

Binder	SPOT peptide array binding signal intensity
SPLGAPPPPPHKDHL	≤ 0

What follows are binders tested against ScCyk3 in the same assay as above.
Procedure, shortened: as §1

Binder	SPOT peptide array binding signal intensity
SPLGAPPPPPHKDHL	≤ 0

Each binder was assayed against ScFus1 in the same assay as above.
Procedure, shortened: as §1

Binder	SPOT peptide array binding signal intensity
SPLGAPPPPPHKDHL	≤ 0

What follows are binders tested against ScHof1 in the same assay as above.
Procedure, shortened: as §1

Binder	SPOT peptide array binding signal intensity
SPLGAPPPPPHKDHL	1.5

These binders were tested against ScHse1 in the same assay as above.
Procedure, shortened: as §1

Binder	SPOT peptide array binding signal intensity
SPLGAPPPPPHKDHL	≤ 0

What follows are binders tested against ScLsb1 in the same assay as above.
Procedure, shortened: as §1

Binder	SPOT peptide array binding signal intensity
SPLGAPPPPPHKDHL	≤ 0

The binders below were run against ScLsb2 in the same assay as above.
Procedure, shortened: as §1

Binder	SPOT peptide array binding signal intensity
SPLGAPPPPPHKDHL	≤ 0

The binders below were run against ScLsb3 in the same assay as above.
Procedure, shortened: as §1

Binder	SPOT peptide array binding signal intensity
SPLGAPPPPPHKDHL	≤ 0

The binders below were run against ScLsb4 in the same assay as above.
Procedure, shortened: as §1

Binder	SPOT peptide array binding signal intensity
SPLGAPPPPPHKDHL	≤ 0

What follows are binders tested against ScMyo3 in the same assay as above.
Procedure, shortened: as §1

Binder	SPOT peptide array binding signal intensity
SPLGAPPPPPHKDHL	931

These binders were tested against ScMyo5 in the same assay as above.
Procedure, shortened: as §1

Binder	SPOT peptide array binding signal intensity
SPLGAPPPPPHKDHL	670

What follows are binders tested against ScNbp2 in the same assay as above.
Procedure, shortened: as §1

Binder	SPOT peptide array binding signal intensity
SPLGAPPPPPHKDHL	≤ 0

These binders were tested against ScPex13 in the same assay as above.
Procedure, shortened: as §1

Binder	SPOT peptide array binding signal intensity
SPLGAPPPPPHKDHL	≤ 0

Each binder was assayed against ScRvs167 in the same assay as above.
Procedure, shortened: as §1

Binder	SPOT peptide array binding signal intensity
SPLGAPPPPPHKDHL	1

The binders below were run against ScSho1 in the same assay as above.
Procedure, shortened: as §1

Binder	SPOT peptide array binding signal intensity
SPLGAPPPPPHKDHL	≤ 0

What follows are binders tested against ScSla1-D1-D2 in the same assay as above.
Procedure, shortened: as §1

Binder	SPOT peptide array binding signal intensity
SPLGAPPPPPHKDHL	≤ 0

These binders were tested against ScSla1-D3 in the same assay as above.
Procedure, shortened: as §1

Binder	SPOT peptide array binding signal intensity
SPLGAPPPPPHKDHL	≤ 0

These binders were tested against SpAbp1-D1 in the same assay as above.
Procedure, shortened: as §1

Binder	SPOT peptide array binding signal intensity
SPLGAPPPPPHKDHL	≤ 0

Each binder was assayed against SpBbc1 in the same assay as above.
Procedure, shortened: as §1

Binder	SPOT peptide array binding signal intensity
SPLGAPPPPPHKDHL	≤ 0

The binders below were run against SpBzz1-D1 in the same assay as above.
Procedure, shortened: as §1

Binder	SPOT peptide array binding signal intensity
SPLGAPPPPPHKDHL	176

The binders below were run against SpBzz1-D2 in the same assay as above.
Procedure, shortened: as §1

Binder	SPOT peptide array binding signal intensity
SPLGAPPPPPHKDHL	≤ 0

What follows are binders tested against SpCyk3 in the same assay as above.
Procedure, shortened: as §1

Binder	SPOT peptide array binding signal intensity
SPLGAPPPPPHKDHL	≤ 0

What follows are binders tested against SpHof1 in the same assay as above.
Procedure, shortened: as §1

Binder	SPOT peptide array binding signal intensity
SPLGAPPPPPHKDHL	≤ 0

What follows are binders tested against SpHof1-2 in the same assay as above.
Procedure, shortened: as §1

Binder	SPOT peptide array binding signal intensity
SPLGAPPPPPHKDHL	1

The binders below were run against SpHof1-3 in the same assay as above.
Procedure, shortened: as §1

Binder	SPOT peptide array binding signal intensity
SPLGAPPPPPHKDHL	≤ 0

What follows are binders tested against SpHse1 in the same assay as above.
Procedure, shortened: as §1

Binder	SPOT peptide array binding signal intensity
SPLGAPPPPPHKDHL	≤ 0

Each binder was assayed against SpLsb1 in the same assay as above.
Procedure, shortened: as §1

Binder	SPOT peptide array binding signal intensity
SPLGAPPPPPHKDHL	≤ 0

The binders below were run against SpLsb4 in the same assay as above.
Procedure, shortened: as §1

Binder	SPOT peptide array binding signal intensity
SPLGAPPPPPHKDHL	≤ 0

These binders were tested against SpMyo1 in the same assay as above.
Procedure, shortened: as §1

Binder	SPOT peptide array binding signal intensity
SPLGAPPPPPHKDHL	1260

The binders below were run against SpNbp2 in the same assay as above.
Procedure, shortened: as §1

Binder	SPOT peptide array binding signal intensity
SPLGAPPPPPHKDHL	≤ 0

Each binder was assayed against SpPex13 in the same assay as above.
Procedure, shortened: as §1

Binder	SPOT peptide array binding signal intensity
SPLGAPPPPPHKDHL	2

These binders were tested against SpRvs167 in the same assay as above.
Procedure, shortened: as §1

Binder	SPOT peptide array binding signal intensity
SPLGAPPPPPHKDHL	0.167

These binders were tested against SpSla1-D1-D2 in the same assay as above.
Procedure, shortened: as §1

Binder	SPOT peptide array binding signal intensity
SPLGAPPPPPHKDHL	1

Each binder was assayed against SpSla1-D3 in the same assay as above.
Procedure, shortened: as §1

Binder	SPOT peptide array binding signal intensity
SPLGAPPPPPHKDHL	≤ 0
